Compounds with a hit are over-represented: about 1.4% of the library has one in this group of screens.
APOBEC3A inh – inhibitors of human APOBEC3A DNA deaminase | P31941 | AID 493011 | actives 0.41% (n = 330,000) | inhibition, % at 20 µM | recombinant A3A, FAM/TAMRA ssDNA deamination fluorescence;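 active = at least 40% inhibition at 20 µM here, with at most 30% in a related deaminase screen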
Target sequence (P31941 whole entry, looked up): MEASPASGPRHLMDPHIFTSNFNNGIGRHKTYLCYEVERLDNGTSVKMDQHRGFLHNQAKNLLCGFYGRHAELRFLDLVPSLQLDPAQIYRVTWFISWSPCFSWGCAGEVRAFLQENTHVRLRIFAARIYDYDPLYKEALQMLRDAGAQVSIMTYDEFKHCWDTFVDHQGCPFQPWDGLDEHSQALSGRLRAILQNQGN
LANA-H2A inh – blocks KSHV LANA binding to histone H2A/H2B; actives 0.6% (n = 320,000); inhibition, % (test concentration not listed); Q9QR71; cell-free LANA-H2A/H2B peptide, fluorescence polarization; AID 2629; in the data active = inhibition mostly above about 10%, no sharp cut-off; inactive = mostly below about 6.7%
APOBEC3G inh – inhibitors of human APOBEC3G DNA deaminase; Q9HC16; recombinant A3G, ssDNA deamination FAM/TAMRA fluorescence; inhibition, % at 20 µM; actives 0.28% (n = 330,000);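 active = inhibition of at least 40% at 20 µM, with no more than 30% in the related APOBEC3A deaminase screen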
HDAC3 inh – human HDAC3 inhibition | inhibition, % at 8.3 µM | actives 0.15% (n = 320,000) | AID 2718 | recombinant HDAC3, fluorogenic peptide/trypsin coupled, fluorescence | O15379; in the data active = inhibition above about 26%, passing the limit was not always enough; inconclusive = no clear call, values can overlap the other calls
Target sequence (O15379 whole entry, looked up): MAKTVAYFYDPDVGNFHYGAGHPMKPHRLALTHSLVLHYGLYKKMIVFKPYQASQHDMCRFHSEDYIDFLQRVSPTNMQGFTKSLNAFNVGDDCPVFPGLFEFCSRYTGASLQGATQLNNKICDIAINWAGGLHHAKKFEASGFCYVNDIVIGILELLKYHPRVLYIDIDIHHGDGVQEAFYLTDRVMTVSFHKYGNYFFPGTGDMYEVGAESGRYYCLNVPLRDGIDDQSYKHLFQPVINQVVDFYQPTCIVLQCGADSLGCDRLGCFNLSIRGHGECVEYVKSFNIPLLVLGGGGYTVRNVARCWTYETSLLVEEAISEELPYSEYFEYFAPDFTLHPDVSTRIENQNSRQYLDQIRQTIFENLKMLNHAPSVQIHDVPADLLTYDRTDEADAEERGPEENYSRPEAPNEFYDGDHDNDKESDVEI
Numbers stand for hits.

Results for O=C(N=C1SC2CS(=O)(=O)CC2N1c1ccc(F)cc1)C1CC1 (stereo not given) ?
APOBEC3A inh: inactive; LANA-H2A inh: 16; APOBEC3G inh: inactive; HDAC3 inh: inactive

What do the screens show for `Cc1ccc(C(=O)CC2(O)C(=O)Nc3ccccc32)s1` (stereo not given)?
APOBEC3A inh: inactive; LANA-H2A inh: inactive; APOBEC3G inh: inactive; HDAC3 inh: inactive

How did CC(NCC(=O)Nc1ccccc1C(=O)NC1CC1)c1cccc(C(F)(F)F)c1 (stereo not given) do in these assays?
APOBEC3A inh: inactive; LANA-H2A inh: 11.2; APOBEC3G inh: inactive; HDAC3 inh: inactive

What do the screens show for `CC(C)(C)C(=O)Oc1cc(N)n(S(=O)(=O)c2ccc(F)cc2)n1`?
APOBEC3A inh: inactive; LANA-H2A inh: inactive; APOBEC3G inh: inactive; HDAC3 inh: inconclusive

What do the screens show for `Cc1ccc(Nc2nnc(SCC(=O)Nc3cc(C(=O)O)ccc3C)s2)c(C)c1`?
APOBEC3A inh: inactive; LANA-H2A inh: inactive; APOBEC3G inh: inactive; HDAC3 inh: inactive

Results for Nc1nc(N)c(Cc2ccc(Cl)cc2Cl)c(N)n1 ?
APOBEC3A inh: inactive; LANA-H2A inh: 32; APOBEC3G inh: inactive; HDAC3 inh: inactive

How did S=c1[nH]nc(-c2ccc(Br)cc2)n1-c1ccc(Br)cc1 do in these assays?
APOBEC3A inh: inactive; LANA-H2A inh: inactive; APOBEC3G inh: inactive; HDAC3 inh: inactive

Results for CCS(=O)(=O)C(C)(CCl)C(=O)Nc1ccc(C(=O)OC)cc1 (stereo not given) ?
APOBEC3A inh: inactive; LANA-H2A inh: inactive; APOBEC3G inh: inactive; HDAC3 inh: inactive

How did COc1ccc2nc(NC(=O)CSCc3c(C)noc3C)sc2c1 do in these assays?
APOBEC3A inh: inactive; LANA-H2A inh: inactive; APOBEC3G inh: inactive; HDAC3 inh: inactive

How did CC(C)CN(C)Cc1c(C(=O)N2CCc3ccccc3C2)nc2ccc(Cl)cn12 do in these assays?
APOBEC3A inh: inactive; LANA-H2A inh: 16.6; APOBEC3G inh: inactive; HDAC3 inh: inactive

Results for CCOc1ccc(/C=N/NC(=O)Cc2csc(Nc3cccc(C(F)(F)F)c3)n2)c(OCC)c1 ?
APOBEC3A inh: inactive; LANA-H2A inh: inactive; APOBEC3G inh: inactive; HDAC3 inh: 36

What do the screens show for `Cc1cc(C)cc(N(C(=O)c2csnn2)C(C(=O)NC2CCCC2)c2cccnc2)c1` (stereo not given)?
APOBEC3A inh: inactive; LANA-H2A inh: inactive; APOBEC3G inh: inactive; HDAC3 inh: inactive

How did Cc1ccc(-c2nnn(CC(=O)O)n2)cc1 do in these assays?
APOBEC3A inh: inactive; LANA-H2A inh: inactive; APOBEC3G inh: inactive; HDAC3 inh: inactive

Results for O=C1CCCCC1Sc1nnc(-c2ccc3c(c2)OCO3)o1 (stereo not given) ?
APOBEC3A inh: inactive; LANA-H2A inh: inactive; APOBEC3G inh: inactive; HDAC3 inh: inactive

What do the screens show for `Cc1cccc(/C=N/n2c(-c3ccccc3)n[nH]c2=S)c1O`?
APOBEC3A inh: inactive; LANA-H2A inh: inactive; APOBEC3G inh: inactive; HDAC3 inh: inactive

How did CC1CCC(=NNC(=O)c2ccccc2-n2cccc2)CC1 (stereo not given) do in these assays?
APOBEC3A inh: inactive; LANA-H2A inh: inactive; APOBEC3G inh: inactive; HDAC3 inh: inactive

Results for Cc1cccc(-c2nc3c(c(SCC(=O)N4CCOCC4)n2)Cc2c(CO)cnc(C)c2O3)c1 ?
APOBEC3A inh: inactive; LANA-H2A inh: 18; APOBEC3G inh: inactive; HDAC3 inh: inactive

How did O=C(Nc1cccc([N+](=O)[O-])c1)NC1CCCCCCC1 do in these assays?
APOBEC3A inh: inactive; LANA-H2A inh: inactive; APOBEC3G inh: inactive; HDAC3 inh: inactive

What do the screens show for `COc1ccccc1NC(=O)c1c([N+](=O)[O-])cnn1C`?
APOBEC3A inh: inactive; LANA-H2A inh: 15.3; APOBEC3G inh: inactive; HDAC3 inh: inactive

What do the screens show for `CCOC(=O)CN1C(=O)S/C(=C\c2ccc(-c3cccc(C(=O)O)c3C)o2)C1=O`?
APOBEC3A inh: inactive; LANA-H2A inh: inactive; APOBEC3G inh: inactive; HDAC3 inh: inactive

How did COc1ccc2oc(=O)c(C(=O)NCCc3ccc(OC)c(OC)c3)cc2c1 do in these assays?
APOBEC3A inh: inactive; LANA-H2A inh: 12; APOBEC3G inh: inactive; HDAC3 inh: inactive

How did CCOC(=O)c1c(C)[nH]c(C(=O)COC(=O)CCNS(=O)(=O)c2ccc(NC(C)=O)cc2)c1C do in these assays?
APOBEC3A inh: inactive; LANA-H2A inh: inactive; APOBEC3G inh: inactive; HDAC3 inh: inactive

Results for O=C(O)c1ccccc1C(=O)NCc1ccc(F)cc1 ?
APOBEC3A inh: inactive; LANA-H2A inh: 19.7; APOBEC3G inh: inactive; HDAC3 inh: inactive

How did C[N+]1(CC2COC3(CCCCC3)O2)CCCC1 (stereo not given) do in these assays?
APOBEC3A inh: inactive; LANA-H2A inh: inactive; APOBEC3G inh: inactive; HDAC3 inh: inactive

What do the screens show for `O=C(CC1C[C@H](C(=O)N2CCOCC2)[C@@]2(CCC3CCCC3)c3[nH]c4ccccc4c3CCN2C1=O)NCCc1ccccn1` (stereo not given in full)?
APOBEC3A inh: inactive; LANA-H2A inh: 104.9; APOBEC3G inh: inactive; HDAC3 inh: inactive

What do the screens show for `NC(=O)C1CCCN(Cc2c(C(=O)N3CCc4ccccc4C3)nc3ccc(Cl)cn23)C1` (stereo not given)?
APOBEC3A inh: inactive; LANA-H2A inh: 99.3; APOBEC3G inh: inactive; HDAC3 inh: inactive

What do the screens show for `O=C(/C=C/c1cccs1)Nc1nncs1`?
APOBEC3A inh: inactive; LANA-H2A inh: 14.6; APOBEC3G inh: inactive; HDAC3 inh: inactive

Results for S=C(NCc1cccs1)Nc1cc(Cl)cc(Cl)c1 ?
APOBEC3A inh: inactive; LANA-H2A inh: 21.4; APOBEC3G inh: inactive; HDAC3 inh: inactive

Results for CCOC(=O)CN1C(=O)N[C@@H](CCc2ccccc2)[C@@H](C(=O)OC)[C@H]1C ?
APOBEC3A inh: inactive; LANA-H2A inh: inactive; APOBEC3G inh: inactive; HDAC3 inh: inactive

How did C#CCOCCOCCOCCNc1nc(N2CCN(C(=O)CCCCCCCCCCNC(=O)[C@H](CCCN=C(N)N)n3cc(C[C@@H](C)CC)nn3)CC2)nc(N2CCN(C(=O)CCCCCCCCCCNC(=O)[C@@H]([C@H](C)CC)n3cc(CCCCCN)nn3)CC2)n1 do in these assays?
APOBEC3A inh: inactive; LANA-H2A inh: inactive; APOBEC3G inh: inactive; HDAC3 inh: 33

Results for CC[C@]1(C(=O)OC)[C@H]2C(=O)N(Cc3ccccc3)C(=O)[C@H]2[C@H]2CN(C)C(=NC)N21 ?
APOBEC3A inh: inactive; APOBEC3G inh: inactive

How did Cn1nc(C(=O)NNC(=O)CCc2ccccc2Cl)c2ccccc2c1=O do in these assays?
APOBEC3A inh: inactive; LANA-H2A inh: inactive; APOBEC3G inh: inactive; HDAC3 inh: inactive

How did COc1ccc(OC)c(C2CC(=O)N3CN(c4cccc(Cl)c4)CSC3=C2C#N)c1 (stereo not given) do in these assays?
APOBEC3A inh: inactive; LANA-H2A inh: inactive; APOBEC3G inh: inactive; HDAC3 inh: inactive

How did COc1ccc(OCc2cc(C(=O)N3CCN(CC4CC4)CC3)no2)c(Cl)c1 do in these assays?
APOBEC3A inh: inactive; LANA-H2A inh: 25.7; APOBEC3G inh: inactive; HDAC3 inh: inactive

Results for CC[C@H]1c2[nH]c3ccccc3c2C[C@H]2C(=O)N(c3ccc(F)cc3)C(=O)N21 ?
APOBEC3A inh: inactive; LANA-H2A inh: active; APOBEC3G inh: inactive; HDAC3 inh: inactive

How did Cc1ccc(NC(=O)C2CC(=O)n3c(nc4ccccc43)N2)cc1C (stereo not given) do in these assays?
APOBEC3A inh: inactive; LANA-H2A inh: 16.5; APOBEC3G inh: inactive; HDAC3 inh: inactive

Results for CCCOc1ccc(Br)cc1CSC(=N)N ?
APOBEC3A inh: inactive; LANA-H2A inh: inactive; APOBEC3G inh: inactive; HDAC3 inh: inactive

Screens as filed in PubChem.
